HEK293 tox = kills HEK 293 cells; HEK 293 viability, ATP luminescence (CellTiter-Glo), 48-72 h; Potency, µM (titrated, usually from 115 µM), without a hit: at the top dose activity change, negative = cytotoxicity, actives largely listed as inhibitors; 94,000 tested, 6.6% active; AID 1345083; further: nearly all actives have a fitted effect of over 60% in size
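Cells seeded first (HEK 293, 250 cells/well), then compound added by pintool. Incubation ran 48 or 72 hr at 37 degree Celsius. CellTiter-Glo was added and luminescence imaged after 10 min at room temperature.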
NPR1 antag = antagonists of human natriuretic peptide receptor Npr1 | P16066 | HEK293 hNpr1 GloSensor cGMP, ANP-stimulated luminescence | Potency, µM (series often up to 46.3 µM), without a hit: at the highest dose activity change, negative = inhibition, actives largely listed as inhibitors | 76,000 tested, 1.6% active | AID 1347048; calls by dose curve; further: nearly all actives have a fitted effect of over 60% in size
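Compound pre-incubated 30 min at room temperature on GloSensor-loaded HEK293 cells stably carrying hNpr1 and the pGS-40F cGMP biosensor. Stimulation uses hNppA at 0.1 nM final; luminescence is taken at baseline and 20 min post-agonist.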
FLuc inh = blocks purified firefly luciferase enzyme activity | purified P. pyralis luciferase, luminescence, biochemical | Potency, µM (titrated, usually from 115 µM), most hits filed as inhibitors | 76,000 tested, 2.5% active; further: nearly all actives have a fitted effect of over 65% in size
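Biochemical qHTS: compound (6-point titration) added to 10uM D-luciferin plus 10uM ATP in Tris acetate pH 7.5 buffer with Mg, Tween-20 and BSA, then purified enzyme at 10nM; light output imaged.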
GPT2 inhibitor = GPT2 alanine aminotransferase inhibition | Recombinant GPT2, coupled pyruvate oxidase/HRP Amplex Red fluorescence | Potency, µM (titrated, usually from 57.7 µM), for the others: at the highest dose activity change, negative = inhibition, hits mostly inhibitors | 100,000 tested, 0.25% active; further: nearly all actives have a fitted effect of over 60% in size
Target sequence (Q8TD30 whole entry, looked up): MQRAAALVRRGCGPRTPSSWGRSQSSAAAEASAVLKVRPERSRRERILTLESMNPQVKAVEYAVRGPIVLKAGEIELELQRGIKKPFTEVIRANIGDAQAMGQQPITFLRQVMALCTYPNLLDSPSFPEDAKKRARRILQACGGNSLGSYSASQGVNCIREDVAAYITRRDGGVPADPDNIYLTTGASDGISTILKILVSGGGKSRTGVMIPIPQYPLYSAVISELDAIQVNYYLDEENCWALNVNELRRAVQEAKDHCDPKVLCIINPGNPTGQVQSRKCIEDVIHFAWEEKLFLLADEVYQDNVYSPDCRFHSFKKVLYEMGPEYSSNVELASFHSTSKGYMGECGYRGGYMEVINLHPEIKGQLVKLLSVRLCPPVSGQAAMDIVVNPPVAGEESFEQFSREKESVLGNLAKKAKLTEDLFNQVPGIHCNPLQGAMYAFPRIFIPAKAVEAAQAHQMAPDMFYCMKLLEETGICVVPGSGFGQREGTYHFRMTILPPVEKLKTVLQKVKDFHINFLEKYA
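Inhibition is scored from Amplex Red fluorescence generated when pyruvate oxidase and HRP act on pyruvate released by GPT2. Reactions contain 10ng/uL enzyme, 250uM a-KG and 2mM L-alanine and run 30 min at room temperature.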
3T3 cytotox = cytotoxic compounds in NIH 3T3 cells | AID 1345082 | NIH 3T3 viability, CellTiter-Glo ATP luminescence, 48-72 h | Potency, µM (top dose mostly 96.7 µM), without a hit: at the highest dose activity change, negative = cytotoxicity, actives largely listed as inhibitors | 94,000 tested, 4.3% active; further: nearly all actives have a fitted effect of over 55% in size
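Cells were seeded at 400 per well, treated with pin-transferred compound, and kept 48 or 72 hr at 37 °C before CellTiter-Glo addition and luminescence imaging of cellular ATP.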
Numbers without * were called inactive; i = inactive; ? = inconclusive; . = no result shown; [ ] = another dose, or the depositor's remark. An excerpt weighted towards active compounds, which were near 10% of everything screened. Unless noted, the call rests on the fitted dose curve; in most records, active means well fitted curve in the direction sought with a large enough effect; inconclusive means small, poorly fitted or top-dose-only effect, or another doubt; inactive means no such curve, though single readings can be large; an effect the other way counts as inactive or inconclusive. On the % scale 0 is the no-effect control and ±100 the full control effect; potency means the concentration at half of the fitted maximal effect.

SMILES	HEK293 tox	NPR1 antag	FLuc inh	GPT2 inhibitor	3T3 cytotox
Cc1ccc(CNC(=O)N2CC(Oc3cccc(-c4nc(C)no4)c3)C2)cc1	44.7µM*	-12.6%	i	i	?
Cc1ccccc1-c1cc(C(=O)NCc2cccnc2)c2c(c1)ncn2C	-24.8%[172 µM]	-4.8%[70.6 µM]	i	?	?
COCCn1ccc2c(C3=CCOCC3)nc(-c3cccc(N[S+](C)(=O)[O-])c3)cc21	?	-2.7%[70.6 µM]	i	?	35.5µM*
CN(c1ccccc1)c1ccc2nnc(-c3cc(C(=O)NCc4ccncc4)ccn3)n2n1	70.8µM*	-5.6%[70.6 µM]	i	3.4%[88.5 µM]	?
CC(C)CCN1CCCC2(C1)C(=NC1CCCC1)NC(=O)N2c1cccnc1 (stereo not given)	?	.	.	i	7.08µM*
CN1CCC(CN2CCC3(CC2)OCCN(c2ccc(F)cc2)C3=O)CC1	?	6.0%[70.6 µM]	i	1.6%[88.5 µM]	?
COCC1CN(C2CCC2)CC12CCN(C(=O)c1ccc(OC)c(F)c1)CC2 (stereo not given)	?	-14.7%	i	i	-19.7%
Oc1ccccc1CNC[C@H]1O[C@H](Cc2cc(CN3CCCCC3)on2)CC[C@@H]1O	?	-0.8%[70.6 µM]	i	i	-26.3%[174 µM]
O=C(O)CCC(=O)N1Cc2ccccc2CC2(CCCCN2CCc2ccccc2)C1 (stereo not given)	i	.	.	i	i
Cc1ccc(-c2ccc(CN)cc2)c(C)c1	31.6µM*	.	.	-5.3%[88.5 µM]	31.6µM*
Cc1ccccc1CN1Cc2nc(-c3cnn(Cc4ccccc4)c3)ccc2OCC1=O	35.5µM*	?	i	i	22.4µM*
O=C(NCc1ccc(C(F)(F)F)cc1)C1CCN(C(=O)c2ccc(-c3cccs3)cc2)CC1	31.6µM*	.	.	.	7.08µM*
COc1ccc(C(=O)Nc2ccc(-c3noc([C@@H]4CCCN4Cc4ccc(Cl)cc4)n3)cn2)cc1	?	?	i	-14.2%	?
CCc1cc(N2CCCC(OCc3ccccn3)C2)n2nc(C)c(C)c2n1 (stereo not given)	-27.0%	-3.4%	i	i[11.5 µM]	-29.2%
CC#CCn1cc2c3c(cccc31)[C@H](CC(C)C)N[C@H](C(=O)NC1CC1)C2	89.1µM*	-11.1%[70.6 µM]	i	?	?
COc1ccc(-c2nc(C3CC3)nc3c2CCN([S+](=O)([O-])c2c(C)noc2C)CC3)cc1	-29.4%	.	.	?	?
CC1(c2ccccc2)N(Cc2ccc(O)cc2)C(=O)OC12CCN(C(=O)c1cnccn1)CC2 (stereo not given)	-4.8%	-8.2%	i	3.1%	31.6µM*
Cc1cc(=O)n(CC(=O)Nc2ccccc2)c(-c2ccccc2)n1	?	-4.8%	i	i	-23.0%
COc1ncccc1-c1cnc2n[nH]c(-c3ccc(F)cc3C)c2n1	?	-14.7%[70.6 µM]	i	1.6%[88.5 µM]	31.6µM*
Cc1cccc(C)c1-c1nnc2ccc(C(=O)NCc3ccc(Cl)cc3)cn12	?	.	.	-4.6%	?
COC1CCCN(c2ncccc2-c2cc(-c3ccccc3)nc3c(C)noc23)C1 (stereo not given)	79.4µM*	-30.2%[70.6 µM]	i	-0.3%[88.5 µM]	?
O=c1c2nc(OCc3ccc(F)cc3)ccc2ncn1C1CC1	?	-4.0%[70.6 µM]	i	i	?
CN(C)S(=O)(=O)N1CC(N2CC(C(=O)N3CCCC3)CC2=O)C1 (stereo not given)	-1.3%	.	.	-9.5%	-7.2%
Cc1cn2nc(C(=O)NC3CCCCCC3)cc2c(N2CCSCC2)n1	44.7µM*	-1.8%	i	i	?
Cc1nc(CN2CC3(CCN(C)C3)c3cc(C(=O)NCCc4ccccc4)ccc32)cs1 (stereo not given)	79.4µM*	0.4%	i	3.4%	?
SMILES	HEK293 tox	NPR1 antag	FLuc inh	GPT2 inhibitor	3T3 cytotox
O=C(NCCc1ccccc1)N1CC[C@@H]2COC(=O)N(Cc3ccccc3)[C@@H]2C1	?	.	.	-7.4%	?
Cc1cccc(OCCc2noc(C3CN(C4CCN(Cc5ccccc5)CC4)C3)n2)c1	?	?	i	-0.7%	-26.6%
O=C1NCCCCCCN(Cc2ccncc2)[C@@H]2CN(C(=O)Nc3ccccc3)CC[C@H]12	-24.8%	-17.8%	i	i	?
C[C@H](O)c1c(-c2ccc(Cl)cc2)noc1C(=O)NC1CC1	112µM*	-7.8%[70.6 µM]	i	?	?
Cc1nn(-c2ccccc2)c2c1C(C(C)C)N(C1CCCN(C(=O)Cc3ccc(F)cc3)C1)C2=O (stereo not given)	25.1µM*	.	.	.	?
Cc1ccc(C2NC(=O)N(CC(=O)Nc3cc(F)ccc3F)C3=C2C(=O)OC3)cc1 (stereo not given)	?	-0.7%	i	i	-25.7%
COc1ccccc1CNC(=O)[C@@H]1Cc2cn(C)c3cccc(c23)[C@H](CC(C)C)N1	44.7µM*	-19.7%[70.6 µM]	i	?	50.1µM*
Cc1ccc(CNC(=O)c2noc(-c3ccc4c(c3)OCO4)n2)cc1	?	-6.4%	?	i	-17.7%
O=C(c1ccn[nH]1)N1CCCCC1c1nc(CCOCC2CCCC2)no1 (stereo not given)	?	35.5µM*	i	i	?
O=C(C1CCCCN1Cc1ccc(-c2cccs2)cc1)N1CCN(c2ncccn2)CC1 (stereo not given)	?	.	.	i	?
O=C(CC1CCCN(c2cnn(CC3CC3)c(=O)c2)C1)Nc1cccc(F)c1 (stereo not given)	?	1.2%	i	1.6%	22.4µM*
O=C(CC1CCCN(c2cnn(CC3CC3)c(=O)c2)C1)NCc1ccccc1 (stereo not given)	?	-9.7%	i	4.9%	35.5µM*
COc1ncc(-c2cnc3[nH]cc(CC(=O)N4CCOCC4)c3c2)cn1	-18.1%[172 µM]	3.7%[70.6 µM]	i	-4.1%[88.5 µM]	79.4µM*
CNC(=O)c1cccc(-c2cnc3[nH]cc(CC(=O)NCC(C)C)c3c2)c1	?	0.6%[70.6 µM]	i	-6.1%[88.5 µM]	35.5µM*
O=C(COc1ccccc1)Nc1ccc2c(N3CCOCC3)ncnc2c1	?	-4.5%	i	i	?
C#CCNC(=O)c1nc(-c2cccnc2)c2ccccn12	-22.9%[172 µM]	0.0%[70.6 µM]	i	i	89.1µM*
O=C(NCCNC(=O)c1ccc(-c2cccc(C(F)(F)F)c2)cc1)c1ccccc1	-24.7%	.	.	.	-5.6%
Cc1nn(-c2ccccc2)c2c1C(C(C)C)N(C1CCN(C(=O)c3ccncc3)C1)C2=O (stereo not given)	?	.	.	.	-17.8%
COc1cccc(CN2CCC3(COc4ccccc4C(=O)N3)C2)c1 (stereo not given)	89.1µM*	-20.5%[70.6 µM]	i	3.9%[88.5 µM]	39.8µM*
CC(=O)c1cc(CN2CCC(n3nccc3NC(=O)Cc3ccccc3)CC2)cs1	?	-30.2%	i	i	-15.6%
O=C(NCc1ccco1)C1CCN(C(=O)c2ncn3c2COC(c2ccc(F)cc2)C3)CC1 (stereo not given)	2.3%	-3.9%	22.4µM*	3.1%	0.2%

Screening data from PubChem BioAssay.
